According to the supplement of paper PMC9262897, “Low-cost anti-mycobacterial drug discovery using engineered E. coli” (Nature Communications, 2022):
Structures can show the parent of a compound that is named as a salt. ± gives the standard deviation of the averaged measurements.

Assays:
Assay in all cases: growth (OD600 after 10 h); higher = more growth (less inhibition)
[1] = tested on: E. coli TESEC Alr+ wild-type control; settings: compound 0.1 mM; raw OD600 reference: median of DMSO wells 0.241, cell-free background 0.041
Method: (§1)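 TESEC Mtb Alr E. coli, or the Alr+ wild-type control, in 384-well plates with Prestwick library compounds at 0.1 mM and 1% DMSO, across arabinose induction levels of 1E3 to 1E7 nM. Growth is read as OD600 after 10 h at 37 °C in triplicate biological replicates.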

[2] = tested on: E. coli TESEC Mtb Alr; settings: compound 0.1 mM
Method: as §1

[3] = tested on: E. coli TESEC Mtb Asd; settings: compound 0.1 mM
Method: (§2)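 TESEC E. coli strains in which the native enzyme is deleted and replaced by arabinose-inducible Mtb Asd, DapB, CysH or TrpD, each grown in its selective medium. Strains were screened against the Prestwick library at 0.1 mM and 1% DMSO in 384-well format at low and high arabinose induction. Growth is read as OD600 after 10 h in triplicate.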

[4] = tested on: E. coli TESEC Mtb DapB; settings: compound 0.1 mM
Method: as §2

[5] = tested on: E. coli TESEC Alr+ wild-type control; settings: compound 0.1 mM; raw OD600 reference: median of DMSO wells 0.49, cell-free background 0.052
Method: (§3)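 TESEC Mtb Alr E. coli (ΔaraC ΔtolC ΔentC Δalr ΔdadX, arabinose-inducible Mtb Alr) or the Alr+ wild-type control strain, grown in defined M9-fructose medium without D-alanine in 96-well plates with Prestwick library compounds at 0.1 mM and 1% DMSO. Low Alr induction is 0.1 µM arabinose and high induction is 10 mM arabinose.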

[6] = tested on: E. coli TESEC Mtb Alr; settings: compound 0.1 mM; remark: listed apart in the source
Method: as §3

[7] = arabinose 1000 nM, raw OD600 reference: median of DMSO wells 0.294, cell-free background 0.041
[8] = arabinose 10000 nM, raw OD600 reference: median of DMSO wells 0.264, cell-free background 0.041
[9] = arabinose 100000 nM, raw OD600 reference: median of DMSO wells 0.201, cell-free background 0.041
[10] = arabinose 1000000 nM, raw OD600 reference: median of DMSO wells 0.193, cell-free background 0.041
[11] = arabinose 10000000 nM, raw OD600 reference: median of DMSO wells 0.146, cell-free background 0.041
[12] = arabinose induction (level): High, raw OD600 reference: median of DMSO wells 0.331, cell-free background 0.041
[13] = arabinose induction (level): Low, raw OD600 reference: median of DMSO wells 0.417, cell-free background 0.041
[14] = arabinose induction (level): High, raw OD600 reference: median of DMSO wells […], cell-free background 0.041
[15] = arabinose induction (level): Low, raw OD600 reference: median of DMSO wells 0.227, cell-free background 0.041
[16] = arabinose 100 nM, raw OD600 reference: median of DMSO wells 0.413, cell-free background 0.052
[17] = arabinose 10000000 nM, raw OD600 reference: median of DMSO wells […], cell-free background 0.052

SMILES | growth [1] | growth [2, 7] | growth [2, 8] | growth [2, 9] | growth [2, 10] | growth [2, 11] | growth [3, 12] | growth [3, 13] | growth [4, 14] | growth [4, 15] | growth [5] | growth [6, 16] | growth [6, 17]
CN1C2CCCC1CC(NC(=O)c1nn(C)c3ccccc13)C2 (stereo not drawn) [Granisetron] | 0.208 ± 0.0038 | 0.301 ± 0.026 | 0.2743 ± 0.0024 | 0.171 ± 0.0068 | 0.213 ± 0.014 | 0.126 ± 0.0041 | 0.28 ± 0.063 | 0.379 ± 0.08 | 0.202 ± 0.022 | 0.238 ± 0.015 | 0.549 ± 0.068 | 0.424 ± 0.0065 | 0.351 ± 0.0039
CNC(=C[N+](=O)[O-])NCCSCc1ccc(CN(C)C)o1 [Ranitidine hydrochloride] | 0.235 ± 0.0096 | 0.283 ± 0.015 | 0.252 ± 0.0043 | 0.203 ± 0.0086 | 0.179 ± 0.0036 | 0.1447 ± 0.0011 | 0.323 ± 0.037 | 0.455 ± 0.058 | 0.191 ± 0.011 | 0.234 ± 0.032 | 0.485 ± 0.064 | 0.408 ± 0.0097 | 0.338 ± 0.0081
CNCCCC1c2ccccc2C=Cc2ccccc21 [Protriptyline hydrochloride] | 0.177 ± 0.013 | 0.219 ± 0.0041 | 0.256 ± 0.018 | 0.157 ± 0.0029 | 0.12 ± 0.0051 | 0.137 ± 0.0036 | 0.153 ± 0.0035 | 0.263 ± 0.058 | 0.164 ± 0.039 | 0.21 ± 0.011 |  | 0.402 ± 0.013 | 0.313 ± 0.018
CO[C@H]1/C=C/O[C@@]2(C)Oc3c(C)c(O)c4c(O)c(c(/C=N/N5CCN(C6CCCC6)CC5)c(O)c4c3C2=O)NC(=O)/C(C)=C\C=C\[C@H](C)[C@H](O)[C@@H](C)[C@@H](O)[C@@H](C)[C@H](OC(C)=O)[C@@H]1C [Rifapentine] | 0.0433 ± 0.00049 | 0.0468 ± 0.0029 | 0.04193 ± 0.00032 | 0.042 ± 0.00082 | 0.0431 ± 0.0013 | 0.04243 ± 0.00025 | 0.0584 ± 0.0025 | 0.0547 ± 0.0039 | 0.102 ± 0.087 | 0.0512 ± 0.00082 | 0.05153 ± 0.00031 | 0.0847 ± 0.014 | 0.0548 ± 0.0062
CN1CCN(C2=Nc3ccccc3Oc3ccc(Cl)cc32)CC1 [Loxapine succinate] | 0.166 ± 0.0027 | 0.182 ± 0.0068 | 0.194 ± 0.0033 | 0.189 ± 0.0039 | 0.12 ± 0.0061 | 0.158 ± 0.0041 | 0.201 ± 0.029 | 0.214 ± 0.021 | 0.19 ± 0.0079 | 0.248 ± 0.079 | 0.399 ± 0.0093 | 0.381 ± 0.017 | 0.224 ± 0.014
CCN(CC)CCOc1ccc(C(=C(Cl)c2ccccc2)c2ccccc2)cc1 [Clomiphene citrate (Z,E)] | 0.0417 ± 0.00081 | 0.04167 ± 0.00032 | 0.04553 ± 0.00029 | 0.0433 ± 0.0019 | 0.0493 ± 0.00052 | 0.0428 ± 0.00085 | 0.0496 ± 0.0019 | 0.0482 ± 0.00099 | 0.04853 ± 0.00015 | 0.0475 ± 0.00049 |  | 0.0696 ± 0.034 | 0.0856 ± 0.015
O=C(c1ccccc1)c1ccc2n1CCC2C(=O)O (stereo not drawn) [Ketorolac tromethamine] | 0.222 ± 0.0085 | 0.262 ± 0.015 | 0.253 ± 0.013 | 0.181 ± 0.01 | 0.195 ± 0.0049 | 0.137 ± 0.0035 | 0.381 ± 0.035 | 0.331 ± 0.036 | 0.194 ± 0.02 | 0.216 ± 0.049 |  | 0.384 ± 0.016 | 0.326 ± 0.0097
Cn1c([N+](=O)[O-])cnc1COC(N)=O [Ronidazole] | 0.226 ± 0.0055 | 0.296 ± 0.007 | 0.27 ± 0.0076 | 0.161 ± 0.0087 | 0.149 ± 0.0036 | 0.164 ± 0.0025 | 0.241 ± 0.036 | 0.338 ± 0.016 | 0.187 ± 0.0036 | 0.253 ± 0.031 |  | 0.4333 ± 0.0022 | 0.285 ± 0.011
CC1=Nc2ccc(Cl)cc2S(=O)(=O)N1 [Diazoxide] | 0.244 ± 0.013 | 0.276 ± 0.018 | 0.271 ± 0.0032 | 0.209 ± 0.04 | 0.189 ± 0.01 | 0.146 ± 0.0083 | 0.369 ± 0.022 | 0.412 ± 0.032 | 0.199 ± 0.0067 | 0.245 ± 0.048 |  | 0.4111 ± 0.0032 | 0.365 ± 0.034
CCCCC1C(=O)N(c2ccccc2)N(c2ccc(O)cc2)C1=O (stereo not drawn) [Oxyphenbutazone] | 0.2 ± 0.01 | 0.255 ± 0.0043 | 0.262 ± 0.0047 | 0.211 ± 0.027 | 0.124 ± 0.0071 | 0.129 ± 0.004 | 0.366 ± 0.025 | 0.384 ± 0.047 | 0.204 ± 0.019 | 0.229 ± 0.044 |  | 0.415 ± 0.0059 | 0.28 ± 0.0025
CCSc1ccc2c(c1)N(CCCN1CCN(C)CC1)c1ccccc1S2 [Thiethylperazine dimalate] | 0.0403 ± 0.00055 | 0.0413 ± 0.0013 | 0.0405 ± 0.0005 | 0.0425 ± 0.002 | 0.03993 ± 0.00021 | 0.0411 ± 0.00055 | 0.0483 ± 0.0004 | 0.0464 ± 0.0011 | 0.0474 ± 0.0002 | 0.04737 ± 0.00025 |  | 0.0513 ± 0.00084 | 0.0544 ± 0.0021
COCCCC/C(=N\OCCN)c1ccc(C(F)(F)F)cc1 [Fluvoxamine maleate] | 0.225 ± 0.0049 | 0.274 ± 0.0066 | 0.26 ± 0.013 | 0.214 ± 0.016 | 0.133 ± 0.0052 | 0.136 ± 0.0081 | 0.295 ± 0.079 | 0.231 ± 0.044 | 0.183 ± 0.014 | 0.229 ± 0.05 | 0.518 ± 0.051 | 0.416 ± 0.0072 | 0.319 ± 0.0054
Cc1c(N(C)C)c(=O)n(-c2ccccc2)n1C [Amidopyrine] | 0.242 ± 0.0096 | 0.28 ± 0.016 | 0.2721 ± 0.0006 | 0.225 ± 0.02 | 0.184 ± 0.0082 | 0.138 ± 0.0025 | 0.373 ± 0.017 | 0.41 ± 0.042 | 0.21 ± 0.017 | 0.254 ± 0.056 | 0.462 ± 0.039 | 0.412 ± 0.0055 | 0.365 ± 0.037
CC(C)(Sc1cc(C(C)(C)C)c(O)c(C(C)(C)C)c1)Sc1cc(C(C)(C)C)c(O)c(C(C)(C)C)c1 [Probucol] | 0.248 ± 0.0044 | 0.298 ± 0.014 | 0.259 ± 0.0043 | 0.236 ± 0.028 | 0.172 ± 0.0035 | 0.173 ± 0.02 | 0.344 ± 0.1 | 0.408 ± 0.093 | 0.207 ± 0.014 | 0.22 ± 0.016 | 0.583 ± 0.039 | 0.407 ± 0.0098 | 0.366 ± 0.015
CC(C)COCC(CN(Cc1ccccc1)c1ccccc1)N1CCCC1 (stereo not drawn) [Bepridil hydrochloride] | 0.03963 ± 0.00021 | 0.03953 ± 0.00038 | 0.03937 ± 0.00031 | 0.04057 ± 0.00029 | 0.03933 ± 5.8e-05 | 0.0411 ± 0.0014 | 0.04653 ± 0.00032 | 0.0475 ± 0.0016 | 0.0467 ± 0.0011 | 0.04587 ± 0.00031 | 0.04887 ± 0.00032 | 0.304 ± 0.21 | 0.0512 ± 0.0012
CC(C)NCC(O)COc1ccc(COCCOC(C)C)cc1 (stereo not drawn) [Bisoprolol fumarate] | 0.227 ± 0.01 | 0.302 ± 0.01 | 0.254 ± 0.01 | 0.222 ± 0.032 | 0.192 ± 0.0099 | 0.14 ± 0.0055 | 0.391 ± 0.017 | 0.467 ± 0.07 | 0.184 ± 0.017 | 0.227 ± 0.027 |  | 0.409 ± 0.016 | 0.37 ± 0.028
CN(N=O)C(=O)N[C@H]1C(O)O[C@H](CO)[C@@H](O)[C@@H]1O (mixture of isomers) [Streptozotocin] | 0.197 ± 0.0036 | 0.259 ± 0.028 | 0.2526 ± 0.0016 | 0.147 ± 0.0062 | 0.14 ± 0.0077 | 0.0717 ± 0.0018 | 0.243 ± 0.0054 | 0.305 ± 0.045 | 0.192 ± 0.016 | 0.206 ± 0.015 | 0.226 ± 0.025 | 0.378 ± 0.019 | 0.0602 ± 0.0034
